Hits are enriched below; roughly 4% of the tested compounds scored in any of these assays.
aDG glyco act – activators of alpha-DG glycosylation, primary screen, uHTS, Pro5-aDG cells, AlphaScreen; activation, % at 10 µM; 0.22% of 360,000 active; AID 624168, 2012; alpha-DG glycosylation AlphaScreen (IIH6); 0% Pro5, 100% B10-LARGE cell signal;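 active = activation of at least 8% versus controls, or a plate z-score of at least 8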;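 note: Pro5 are CHO cells carrying HIG-tagged alpha-DG that lacks glycosylation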
ADAM17 inh – ADAM17 inhibitors, primary screen, biochemical, QFRET | AID 720648, 2013 | inhibition, % at 6.95 µM | 0.83% of 370,000 active | recombinant ADAM17, EDANS/DABCYL FRET peptide cleavage;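 active = inhibition above the mean of compounds lying between control limits plus 3 SD, set per campaign, cut at about 8.5% in these data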;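 note: 0% = DMSO-only wells as the low control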
NR3A LBD binder – binders of NR3A ligand-binding domain, primary screen, biophysical, differential scanning fluorimetry, uHTS; Glutamate receptor ionotropic, NMDA 3A (GRIN3A) ligand-binding domain; NR3A LBD differential scanning fluorimetry, Tm shift; 0% = protein alone, 100% = glycine-bound protein; Tm shift relative to glycine control, % at 25 µM; 2.5% of 340,000 active;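 active = melting temperature shift of at least 10% of the positive control shift, at one fixed dose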
FAS-TE inh – FAS thioesterase domain inhibitors, primary screen, biochemical, fluorescence intensity, uHTS. 0.67% of 360,000 active. AID 602261, 2012. inhibition, % at 15 µM. Fatty acid synthase (Homo sapiens), P49327. recombinant FAS-TE, OMFH fluorogenic substrate, fluorescence endpoint;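 active = compounds whose normalised, plate-corrected inhibition of enzyme fluorescence in the single-dose primary screen is 50% or more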;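 note: 0% = DMSO with enzyme and 100% = substrate without enzyme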
ADAM10 inh – human ADAM10 inhibitors, primary screen, biochemical, QFRET, HTS | Disintegrin and metalloproteinase domain-containing protein 10 (Homo sapiens), O14672 | recombinant ADAM10, EDANS/DABCYL FRET peptide cleavage, 3 h | inhibition, % at 7 µM | 0.62% of 370,000 active | AID 720582, 2013;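 active = inhibition above a per-campaign cutoff equal to the mean of compounds falling between control-based bounds plus 3 SD, cut at about 20% in these data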;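 note: 0% = DMSO wells while the 100% control is not disclosed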
Target sequence (O14672 214-748 limits assumed): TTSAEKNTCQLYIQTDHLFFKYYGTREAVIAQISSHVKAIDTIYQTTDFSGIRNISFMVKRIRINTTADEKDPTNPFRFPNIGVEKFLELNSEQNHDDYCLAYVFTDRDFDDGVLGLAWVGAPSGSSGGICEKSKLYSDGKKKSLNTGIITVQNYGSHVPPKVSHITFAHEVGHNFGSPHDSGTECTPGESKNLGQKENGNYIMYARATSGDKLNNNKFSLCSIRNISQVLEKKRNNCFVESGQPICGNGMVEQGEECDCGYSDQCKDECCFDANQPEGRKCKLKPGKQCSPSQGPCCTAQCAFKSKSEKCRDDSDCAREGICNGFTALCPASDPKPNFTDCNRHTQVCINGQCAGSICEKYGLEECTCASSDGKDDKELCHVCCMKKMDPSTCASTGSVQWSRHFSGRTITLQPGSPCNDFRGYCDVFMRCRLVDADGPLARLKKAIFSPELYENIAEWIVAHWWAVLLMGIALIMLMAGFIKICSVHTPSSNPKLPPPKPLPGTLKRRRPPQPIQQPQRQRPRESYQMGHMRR
* marks the source's active call; other numbers are inactive results; x = not tested or not shown.

SMILES	aDG glyco act	ADAM17 inh	NR3A LBD binder	FAS-TE inh	ADAM10 inh
CCCCNC(=O)Cc1cc(=O)[nH]c(=O)[nH]1	0	-1	2	-9	-5
O=C(O)c1ccccc1NS(=O)(=O)c1ccc(NN=Cc2cccc(Cl)c2)c([N+](=O)[O-])c1	0	2	32*	6	-1
CC(O)(c1cccc(F)c1)c1nc(-c2ccccc2)cs1 (configuration not stated)	0	1	x	17	6
COc1ccc2[nH]c(C)c(CCNc3ccc(C(F)(F)F)cc3[N+](=O)[O-])c2c1	0	4	19*	26	3
CC(C)OCCCNc1ncnc2c1[nH]c1ccccc12	5.4*	-50	0	-5	-144
CCC1(C(=O)O)NC(c2cc(OC)ccc2O)C2C(=O)N(Cc3ccccc3)C(=O)C21 (configuration not stated)	0	1	0	-5	22*
Cn1cnc([N+](=O)[O-])c1S(=O)(=O)Oc1ccc(Cl)cc1	0	-4	0	52*	-21
O=C(Cc1ccccc1)Nc1ccc(C(=O)Nc2ccc(O)cc2)cc1	0	-4	35*	-10	-12
CS(=O)(=O)c1ccc2nc(NC(=O)c3ccc(NS(=O)(=O)c4ccc(F)c(F)c4)cc3)sc2c1	2	-12	24*	-9	-17
COC(=O)/C(C#N)=C/c1c(Oc2cc(C)cc(C)c2)nc2c(C)cccn2c1=O	0	-5	13*	-5	0
CCc1cccc(C)c1NC(=O)CC(C)(C)CC(=O)O	0	4	1	-3	0
CSc1nc(N)nc(SCC(=O)c2ccc(C)cc2)c1C#N	0	-5	20*	3	-2
Cc1ccc(S(=O)(=O)N2CCN(C(=O)c3cc(S(=O)(=O)N4CCOCC4)ccc3Cl)CC2)c(C)c1	1	1	12*	17	-2
Cc1cccc(C2=NN(c3ccc(Br)cc3)[C@@H](C(=O)N3CCOC3=O)[C@@H]2c2ccc(Cl)cc2)c1	4	x	17*	74*	x
CS(=O)(=O)c1ccc2nc(NC(=O)c3cccc(NS(=O)(=O)c4ccc(F)c(F)c4)c3)sc2c1	0	0	26*	6	-8
COc1ccc(CCN=C(N)NS(=O)(=O)c2ccc3ccccc3c2)cc1	1	6	18*	5	10
COC(=O)CNC(=O)CSc1nnc(-c2ccc(OC)cc2)n1CC(C)C	0	-2	-3	-4	-1
C(=N\Nc1ncnc2ccccc12)/c1ccccc1	0	-16	-45	-2	-37
Cc1ccc(C(=O)NCCCc2ccccc2)s1	0	-1	-13	-7	-7
CN1C(=O)C(CC(=O)Nc2ccc(Cl)cc2)N(Cc2ccco2)C1=S (configuration not stated)	0	0	5	37	-2
COc1ccc(/C=C/C(=O)N2CCOCC2)cc1OC	0	-16	1	-2	-40
NC(N)=NS(=O)(=O)c1ccc(N/C=C/C(=O)c2ccc(Cl)c(Cl)c2)cc1	0	-11	13*	13	-4
Cc1cccc(N2CC(c3nc4ccccc4n3C)CC2=O)c1C (configuration not stated)	0	-5	-2	-3	-6
CCOc1ccccc1/C=N/NC(=O)CNC(=O)c1ccc(S(=O)(=O)N2CCOCC2)cc1	0	1	-6	-5	0
CS(=O)(=O)c1ccccc1COC(=O)Nc1ccc(Cl)cc1	0	2	-4	12	5
SMILES	aDG glyco act	ADAM17 inh	NR3A LBD binder	FAS-TE inh	ADAM10 inh
Cc1ccc(O)c(NC(=O)CSc2n[nH]c(-c3ccccc3)n2)c1	1	-2	34*	-7	-1
O=C(Nc1ccc(Br)cc1)c1cc([N+](=O)[O-])cc([N+](=O)[O-])c1	1	-3	-2	55*	7
CSc1nc2c(c(=O)n1-c1ccccc1)SCC2	0	-4	0	-3	-1
C#CCOCCOCCOCCNc1nc(N2CCN(C(=O)CCCCCCCCCCNC(=O)[C@H](CCCCN)n3cc(CCCC(=O)O)nn3)CC2)nc(N2CCN(C(=O)CCCCCCCCCCNC(=O)[C@@H]([C@H](C)O)n3cc(C)nn3)CC2)n1	0	x	-3	-5	x
COC(=O)c1ccc(S(=O)(=O)N2CCCCC2)o1	0	-7	-2	-8	-22
COc1ccc([N+](=O)[O-])c(S(=O)(=O)c2ccc(Cl)cc2)n1	0	1	-2	4	2
COc1ccc2c(c1)OC[C@H]1[C@H]2N2C(=O)c3cc(OC)c(OC)cc3NC(=O)[C@@]2(C)[C@H]1c1ccccc1	1	-2	-9	91*	-7
Cc1cc(N2CCC(C)CC2)n2ncc(-c3ccccc3)c2n1	1	-32	13*	27	-107
O/N=C/c1cc2ccccc2n1Cc1ccccc1F	0	3	2	-4	8
CCn1c(SCC(=O)Nc2ccc(F)cc2)nc2ccccc2c1=O	0	-4	3	5	1
O=C(Nc1ccc2nn(-c3ccccc3)nc2c1)c1ccc(Br)o1	0	-7	19*	8	-11
CCc1cc(-c2[nH]ncc2-c2ccc([N+](=O)[O-])cc2)c(O)cc1OC	0	x	29*	-28	x
CC1(C)Cc2c(c(-c3ccccc3)nc3[nH][nH]c(=O)c23)CO1	0	1	-7	-10	11
CCOC(=O)c1cccc(COC(=O)c2cccc(-c3nnc(-c4ccccc4)o3)c2)c1	1	-4	-5	32	-5
NC(=O)c1c(NC(=O)C2CCCO2)sc2c1CCCCC2 (configuration not stated)	0	-2	0	-11	-17
O=C(CSc1nnc(C2CC2)n1-c1ccccc1)N1CCNC1=O	0	2	1	-4	-7
COCc1cc(CN2CCCC(CNC(=O)c3ccc(F)cc3)C2)ccc1OC (configuration not stated)	0	-4	-1	-3	-5
O=C(Cn1cc2c(n1)CCCC2)NCc1cccc(Cl)c1	0	1	-2	5	-4
COc1ccc(NC(=O)C2CCC(CNc3c(N4CCOCC4)c(=O)c3=O)CC2)cc1Cl (configuration not stated)	0	-8	-1	-6	-15
O=C(CN1c2ccccc2Sc2ccccc21)NNC(=S)Nc1ccc(Cl)cc1	0	7	33*	27	15
O=C(COC(=O)C12CC3CC(CC(O)(C3)C1)C2)Nc1ccc(Br)cc1F	0	1	0	3	2
O=C(NCCc1ccccc1)OCc1cn(Cc2c(F)cccc2F)nn1	x	-8	x	x	-4
COc1ccc(C(=O)Nc2ccc(S(=O)(=O)N3CCN(C)CC3)cc2)cc1	0	4	0	-4	-2
